Test results: PubChem BioAssay (NCATS)
A number with no mark means an inactive call. Inconclusive results are not listed. Entries that show only a call come without a potency. Active and inactive are the calls of the source. Calls follow the shape of the dose curve; as a rule, active = well fitted curve in the direction sought with a large enough effect; inconclusive = small, poorly fitted or top-dose-only effect, or another doubt; inactive = no such curve, though single readings can be large; an effect the other way counts as inactive or inconclusive.

Experiments:
[1] = HPAF-II 24hr Apoptosis Induction qHTS against the NCATS CANVASS Library (AID 1347356)
How it was run: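 HPAF-II cells (500/well) exposed to compounds in 11-point series for 24 h at 37 degrees C; caspase-3/7 activity read by Caspase-Glo luminescence after 15 min at room temperature. Doxorubicin titration as control.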

[2] = HEK293 24hr Apoptosis Induction qHTS against the NCATS CANVASS Library (AID 1347359)
How it was run: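 HEK293 cells, 500 per well, exposed to an 11-point compound series for 24 hours at 37 degrees C. Caspase 3/7 activity read by Caspase-Glo luminescence (DEVD substrate) after 15 min at room temperature.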

[3] = HPAF-II 18hr Apoptosis Induction qHTS against the NCATS CANVASS Library (AID 1347360)
How it was run: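 Seed HPAF-II cells at 500/well in DMEM + 10% FBS, pin-transfer compounds, incubate 18 hours at 37 degrees C/5% CO2, add Caspase-Glo 3/7 reagent, wait 15 min, read luminescence.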

[4] = tested on: NAD(P)H diaphorase (Clostridium kluyveri); test: Diaphorse counterscreen qHTS: Assay Interference Panel against the NCATS CANVASS Library (AID 1347362)
How it was run: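 Clostridium kluyveri diaphorase in PBS + 0.01% Tween-20 preincubated 15 min with compounds. Resazurin and NADH then added for 5 min at room temperature in the dark; resorufin fluorescence read (ex 525, em 598).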

[5] = qHTS for ATAD5 Agonist screened against the NCATS CANVASS Library (AID 1347367);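 also: luciferase reporter driven by ATAD5 which rises upon DNA damage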
How it was run: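 HEK293T-ATAD5 luc reporter; 2000 cells/well; 5hr settle; cpd 11-pt qHTS; 16hr 37C 5% CO2 dark; viability by CellTiter-Fluor (AFC fluorescence); then luciferase luminescence, 30min RT.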

[6] = G06 Cancer Cell Toxicity qHTS against the NCATS CANVASS Library (AID 1347368); also: nearly all actives have a fitted effect of over 60% in size; also: potency is read from the fitted curve at half-maximal effect
How it was run: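 G06 dog glioma cells, 500 per well, exposed 72 hr at 37C, 5% CO2 to compounds in an 11-point series. Cytotoxicity read as ATP content by CellTiterGlo luminescence.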

[7] = qHTS for ATAD5 Antagonist screened against the NCATS CANVASS Library (AID 1347370); also: nearly all actives have a fitted effect of over 65% in size; also: potency is read from the fitted curve at half-maximal effect
How it was run: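 HEK293T cells with stably integrated ATAD5-luciferase reporter, 2000/well, 5 h attachment; compounds plus 10 µM 5-fluorouridine, 16 h at 37 °C. Luciferase luminescence read, with CellTiter-Fluor viability read first.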

[8] = target: Nuclear receptor subfamily 1 group I member 3 (Homo sapiens) (UniProt Q14994); test: qHTS for Constitutive Androstane Receptor (CAR) Antagonist screened against the NCATS CANVASS Library (AID 1347372); also: potency is read from the fitted curve at half-maximal effect
How it was run: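 HepG2 cells stably carrying hCAR and CYP2B6-2.2kb luciferase reporter, 2500 cells/well, compound with 50 nM CITCO agonist for 24hr at 37C. ONE-Glo luminescence measured CAR activity; CellTiter-Fluor read viability.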

[9] = target: Nuclear receptor subfamily 1 group I member 3 (Homo sapiens) (UniProt Q14994); test: qHTS for Constitutive Androstane Receptor (CAR) Agonist screened against the NCATS CANVASS Library (AID 1347373);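 also: every well also contained 1.5 µM PK11195 alongside the test compound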
How it was run: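 HepG2 cells stably carrying hCAR and a CYP2B6-2.2kb luciferase reporter, treated 24hr at 37C with compounds plus 1.5uM PK11195; activation by ONE-Glo luminescence, viability by CellTiter-Fluor.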

[10] = qHTS for Hypoxia signaling pathway (HIF-1) agonists against the NCATS CANVASS Library (AID 1347375)
How it was run: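 HRE-bla ME-180 cells (0.5% dialyzed FBS) were pre-incubated 5 hrs at 37C, then exposed to compounds in an 11-point series for 17 hrs. Read-out was CCF4-AM beta-lactamase FRET (460/530 nm emissions), with CellTiter-Glo viability in the same wells.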

[11] = 10-beta competent E. coli microbial cell viability qHTS against the NCATS CANVASS Library (AID 1347376); also: series mostly up to about 46 µM
How it was run: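 10-beta competent E. coli (0.2 OD) were exposed overnight at 37C to compounds in an 11-point series. Viability was read as ATP-dependent BacTiter-Glo luminescence after 20 min at room temperature.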

[12] = qHTS for H2AX Agonists against the NCATS CANVASS Library (AID 1347378);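 also: phospho-H2AX S139 level in CHO-K1 lysates by TR-FRET emission ratio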
How it was run: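 CHO-K1, 1000 cells/well, o/n 37C; cpd several conc, 3 hr 37C, 0.76% DMSO; lyse 30 min RT; cryptate anti-pH2AX(S139) + d2 anti-H2AX, 24 hr RT; HTRF 665/620.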

[13] = Inflammasome Signaling qHTS Counterscreen: IL-1-beta AlphaLISA counterscreen against the NCATS CANVASS Library (AID 1347381);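 also: cell-free check with purified IL-1β in medium and no THP-1 cells; series mostly up to about 57 µM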
How it was run: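 Cell-free interference check: compounds added to medium spiked with 4 pg purified IL-1β. Anti-IL-1β acceptor beads (6 ug/mL) with 0.6 nM biotinylated antibody added for 1 h at RT, then streptavidin donor beads (24 ug/mL) for 30 min in the dark. AlphaLISA read at 680/615 nm.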

[14] = Cytotoxicity qHTS for assessment of Hepg2 cells membrane integrity screened against the NCATS CANVASS Library (AID 1347387)
How it was run: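 HepG2 cells (2000/well) attached overnight, then exposed 5 hr at 37C to compounds in an 11-point series (0.59 nM - 46 uM final). LDH release from damaged membranes read fluorometrically (CytoTox-ONE; 560/590 nm) after 10 min at room temperature.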

[15] = qHTS for Activators of p53 Stress Response Pathway screened against the NCATS CANVASS Library (AID 1347388); also: potency is read from the fitted curve at half-maximal effect
How it was run: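 p53RE-bla HCT-116 cells (4000/well) were pre-incubated for 5 h, then treated with compound (11 points) for 16 h at 37C. After 2 h with CCF4, the 460/530 nm ratio gave reporter activation; CellTiter-Glo measured viability.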

[16] = qHTS assay for small molecule disruptors of mitochondrial membrane potential screened against the NCATS CANVASS Library (AID 1347389); also: series mostly up to about 46 µM; nearly all actives have a fitted effect of over 60% in size
How it was run: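 HepG2 cells (2,000/well) plated overnight, then exposed to compounds in 11-point qHTS series for 1 h at 37C before 30 min Mito-MPS dye; depolarization read as fall in red aggregate (590 nm) to green monomer (535 nm) fluorescence.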

[17] = Secretion counterscreen for inhibitors of the SERCaMP assay screened against the NCATS CANVASS Library (AID 1347390);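 also: light from luciferase secreted into medium read as a measure of general secretion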; also: potency is read from the fitted curve at half-maximal effect
How it was run: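 SH-SY5Y-GLuc STOP cells; 4 h attach; cpds 0.001 - 77 uM (qHTS, 11 pts), 20 h 37C/5% CO2; coelenterazine in glow buffer; luminescence, 5 s exposure.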

[18] = qHTS for activators of dead-cell proteases activity screened against the NCATS CANVASS Library (AID 1347392);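 also: luminescence from protease leaking out of membrane-damaged cells cleaving impermeant substrate; rising signal means more cytotoxicity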
How it was run: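 HepG2 cells, 2000/well, attached 18 h at 37C, then exposed to compounds (11-point qHTS) for 5 h. Dead-cell protease release read as luminescence from cell-impermeant AAF-aminoluciferin substrate after 15 min at room temperature.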

[19] = Vero-766 cells viability qHTS against the NCATS CANVASS Library: Counterscreen for Zika virus inhibition assay (AID 1347394); also: series mostly up to about 46 µM; nearly all actives have a fitted effect of over 60% in size
How it was run: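 Vero 766, no virus; 1000 cells/well; o/n attach; cpd 11-pt; 72 h, 37C, 5% CO2; CTG luminescence; cell-free media wells = 100% inhibition.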

[20] = J3T Cancer Cell Toxicity qHTS against the NCATS CANVASS Library (AID 1347371); also: potency is read from the fitted curve at half-maximal effect
How it was run: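 J3T dog glioma cells, 500 per well, treated 72 h at 37C with compounds (11-point qHTS); viability from ATP content by CellTiterGlo luminescence; bortezomib titration as control.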

Chain of Nuclear receptor subfamily 1 group I member 3 (Homo sapiens) (Q14994 whole entry, looked up): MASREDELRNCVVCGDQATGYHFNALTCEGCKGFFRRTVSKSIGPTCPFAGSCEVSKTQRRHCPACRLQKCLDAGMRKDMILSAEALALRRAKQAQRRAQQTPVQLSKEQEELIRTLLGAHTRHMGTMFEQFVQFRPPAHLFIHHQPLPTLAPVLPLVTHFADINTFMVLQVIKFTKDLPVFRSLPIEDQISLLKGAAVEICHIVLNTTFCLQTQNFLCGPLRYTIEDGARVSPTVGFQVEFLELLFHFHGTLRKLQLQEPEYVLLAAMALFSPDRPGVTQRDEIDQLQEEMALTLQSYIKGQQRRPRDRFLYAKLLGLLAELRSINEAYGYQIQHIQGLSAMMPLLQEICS

Compound | outcome [1] | Potency [2] | Potency [3] | Potency [4] | Potency [5] | Potency [6] | Potency [7] | Potency [8] | Potency [9] | outcome [10] | outcome [11] | Potency [12] | outcome [13] | outcome [14] | Potency [15] | Potency [16] | Potency [17] | Potency [18] | Potency [19] | Potency [20]
C/C(=C\[C@H](C)C(=O)C[C@H](O)CC1CC(=O)NC(=O)C1)[C@@H]1OC(=O)CCCC/C=C/C[C@@H](O)[C@@H]1C | inactive | inactive | inactive | inactive | inactive | 2.64 µM (active) | 8.31 µM (active) | 13.2 µM (active) | inactive | inactive | inactive | inactive | inactive | inactive | inactive | inactive | 12.2 µM (active) | inactive | inactive | –
CC1=C2CC[C@]3(C)[C@H](CC=C4[C@@H]5CC(C)(C)CC[C@@H]5C(=O)[C@H](O)[C@]43C)[C@@]2(C)C=C(O)C1=O | inactive | inactive | inactive | inactive | inactive | inactive | – | inactive | inactive | inactive | inactive | inactive | inactive | inactive | inactive | – | inactive | inactive | – | inactive
C=C[C@](Cl)(CBr)CCC=C(C)C | inactive | inactive | inactive | inactive | inactive | – | inactive | inactive | inactive | inactive | – | inactive | inactive | inactive | inactive | inactive | inactive | inactive | inactive | inactive
C/C1=C/[C@@H](C)[C@H](O)[C@@H](O)/C=C/CC/C=C/C(=O)O[C@@H]1[C@H](C)C(=O)/C=C/CC1CC(=O)NC(=O)C1 | inactive | inactive | inactive | inactive | inactive | – | – | 2.09 µM (active) | inactive | inactive | inactive | inactive | inactive | inactive | inactive | inactive | – | inactive | inactive | –
CCC(=O)N[C@@H](C[C@H](C)C(Cl)(Cl)Cl)C(=O)N1C(=O)C=C(OC)[C@@H]1C[C@H](C)CCl | inactive | inactive | inactive | inactive | inactive | inactive | inactive | 10.5 µM (active) | inactive | – | inactive | inactive | inactive | inactive | – | – | inactive | – | inactive | inactive
C=CC(C)(C)C(=O)[C@@H](C)[C@@H]1CC[C@@](C)(C=C)O1 | inactive | inactive | inactive | inactive | inactive | inactive | inactive | inactive | inactive | inactive | inactive | inactive | inactive | inactive | inactive | inactive | inactive | inactive | inactive | inactive
O=C(OC[C@H]1O[C@@H](OC(=O)c2cc(O)c(O)c(O)c2)[C@H](OC(=O)c2cc(O)c(O)c(O)c2)[C@@H](OC(=O)c2cc(O)c(O)c(O)c2)[C@@H]1OC(=O)c1cc(O)c(O)c(O)c1)c1cc(O)c(O)c(O)c1 | inactive | inactive | inactive | – | inactive | 23.5 µM (active) | inactive | inactive | inactive | – | inactive | – | inactive | inactive | 11.7 µM (active) | – | inactive | inactive | – | inactive
Oc1ccc(C2Oc3cc(O)c4c(c3[C@@H]2c2cc(O)cc(O)c2)[C@H]2C(c3ccc(O)cc3)c3c(O)cc5c(c3[C@H]2C4c2ccc(O)cc2)[C@H](c2cc(O)cc(O)c2)C(c2ccc(O)cc2)O5)cc1 (stereo partly drawn) | inactive | inactive | inactive | inactive | inactive | – | inactive | inactive | inactive | inactive | inactive | inactive | inactive | inactive | – | – | inactive | inactive | – | inactive
COc1cc([C@@H]2c3cc4c(cc3C[C@@]3(O[C@@H]5O[C@H](CO)[C@@H](O)[C@H](O)[C@H]5O)COC(=O)[C@H]23)OCO4)cc(OC)c1OC | inactive | inactive | inactive | inactive | inactive | 0.0418 µM (active) | inactive | 0.066 µM (active) | inactive | inactive | inactive | inactive | inactive | inactive | inactive | inactive | inactive | inactive | – | –
C/C(=C\[C@H](C)C(=O)CCCC1CC(=O)NC(=O)C1)[C@@H]1OC(=O)/C=C/CC/C=C/[C@H](O)[C@@H](O)[C@@H]1C | inactive | inactive | inactive | inactive | inactive | 0.372 µM (active) | 2.63 µM (active) | 3.31 µM (active) | inactive | inactive | inactive | – | inactive | inactive | inactive | inactive | 2.72 µM (active) | inactive | inactive | –
C/C(=C\[C@H](C)C(=O)/C=C/CC1CC(=O)NC(=O)C1)[C@@H]1OC(=O)/C=C/CC/C=C/C[C@@H](O)[C@@H]1C | inactive | inactive | inactive | inactive | – | 1.05 µM (active) | 3.31 µM (active) | 18.6 µM (active) | inactive | inactive | inactive | – | inactive | inactive | – | – | 10.8 µM (active) | inactive | inactive | 3.72 µM (active)
COC(=O)[C@@]12Oc3cccc(O)c3C(O)=C1C(=O)C[C@H](C)[C@H]2O | inactive | inactive | inactive | inactive | inactive | inactive | inactive | inactive | inactive | inactive | inactive | inactive | inactive | inactive | inactive | inactive | – | inactive | inactive | inactive
